Results: the supplement of paper PMC3545927
The list shows a part of the results. The hit rate among all sequences tested is not known here.

Biological target: furin, P09958
Assay: furin cleavage Z-score vs untreated control; higher = more cleavage, active = 3.5 or more, inactive = 1 or less, 8 variable residues between constant flanks
Method in brief: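 Furin-free reactions served as the baseline for the cleavage Z-score, which is the log read count lowess-adjusted and scaled by median absolute deviation. Counts came from released DNA, adapter-tagged by PCR and sequenced. Purified furin had cut 8-mer peptides fused to a cDNA oligonucleotide on magnetic beads during 7.5, 15 or 30 min at 1:10 enzyme:substrate.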
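Further: purified furin at 1:10 enzyme:substrate in 50 mM HEPES pH 7.5.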

furin, P09958, sequence (P09958 whole entry): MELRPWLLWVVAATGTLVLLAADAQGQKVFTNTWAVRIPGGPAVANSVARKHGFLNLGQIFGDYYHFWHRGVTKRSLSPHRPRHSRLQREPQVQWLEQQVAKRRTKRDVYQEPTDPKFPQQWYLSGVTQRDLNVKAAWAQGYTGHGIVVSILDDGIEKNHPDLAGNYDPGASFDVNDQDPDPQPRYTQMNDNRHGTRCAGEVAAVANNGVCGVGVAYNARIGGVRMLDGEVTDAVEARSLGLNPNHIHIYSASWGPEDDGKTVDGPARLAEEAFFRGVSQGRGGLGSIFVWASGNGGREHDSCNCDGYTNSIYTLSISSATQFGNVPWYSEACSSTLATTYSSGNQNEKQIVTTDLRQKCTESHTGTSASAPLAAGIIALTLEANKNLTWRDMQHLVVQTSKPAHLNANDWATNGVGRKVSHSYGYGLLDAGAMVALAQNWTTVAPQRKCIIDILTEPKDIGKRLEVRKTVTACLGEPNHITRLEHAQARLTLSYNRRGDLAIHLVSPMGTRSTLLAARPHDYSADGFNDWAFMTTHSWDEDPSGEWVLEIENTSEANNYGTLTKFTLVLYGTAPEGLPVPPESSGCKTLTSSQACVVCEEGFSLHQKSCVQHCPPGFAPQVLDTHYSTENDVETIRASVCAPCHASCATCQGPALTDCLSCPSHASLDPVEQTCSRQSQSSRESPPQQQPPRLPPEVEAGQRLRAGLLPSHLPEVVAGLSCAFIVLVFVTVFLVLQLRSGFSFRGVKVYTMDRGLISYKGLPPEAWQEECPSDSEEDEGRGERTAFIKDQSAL

CAVVCMSMSYAGNASASA [HC88]
furin cleavage Z-score (7.5 min): -1.17 (inactive)
furin cleavage Z-score (15 min): -0.925 (inactive)
furin cleavage Z-score (30 min): 0.213 (inactive)

CAPPSWDQMWAGNASASA [HC961]
furin cleavage Z-score (7.5 min): 1.06
furin cleavage Z-score (15 min): -0.132 (inactive)
furin cleavage Z-score (30 min): 1

CAVKNGTMRIAGNASASA [HC1180]
furin cleavage Z-score (7.5 min): 2.3
furin cleavage Z-score (15 min): 1.25
furin cleavage Z-score (30 min): 0.508 (inactive)

CADTERKRRHAGNASASA [FS-411]
furin cleavage Z-score (7.5 min): 8.87 (active)
furin cleavage Z-score (15 min): 11 (active)
furin cleavage Z-score (30 min): 9.59 (active)

CAHELRHRRHAGNASASA [FS-170]
furin cleavage Z-score (7.5 min): 11 (active)
furin cleavage Z-score (15 min): 10.9 (active)
furin cleavage Z-score (30 min): 11 (active)

CAAEARKNRPAGNASASA [FS-1508]
furin cleavage Z-score (7.5 min): -0.91 (inactive)
furin cleavage Z-score (15 min): 0.425 (inactive)
furin cleavage Z-score (30 min): -1.59 (inactive)

CARFRRKRRHAGNASASA [FS-854]
furin cleavage Z-score (7.5 min): 9.74 (active)
furin cleavage Z-score (15 min): 9.95 (active)
furin cleavage Z-score (30 min): 7.32 (active)

CADLYLVTRHAGNASASA [HC725]
furin cleavage Z-score (7.5 min): -0.523 (inactive)
furin cleavage Z-score (15 min): -1.17 (inactive)
furin cleavage Z-score (30 min): -0.885 (inactive)

CAPAIASLMAAGNASASA [HC1053]
furin cleavage Z-score (7.5 min): -0.244 (inactive)
furin cleavage Z-score (15 min): 1.04
furin cleavage Z-score (30 min): 0.347 (inactive)

CAFVPCHRPSAGNASASA [HC2307]
furin cleavage Z-score (7.5 min): -1.81 (inactive)
furin cleavage Z-score (15 min): 0.496 (inactive)
furin cleavage Z-score (30 min): 0.113 (inactive)

CALHEYPVGSAGNASASA [HC1236]
furin cleavage Z-score (7.5 min): -0.438 (inactive)
furin cleavage Z-score (15 min): -0.864 (inactive)
furin cleavage Z-score (30 min): -0.00108 (inactive)

CAEERARAKWAGNASASA [EK3]
furin cleavage Z-score (7.5 min): 0.379 (inactive)
furin cleavage Z-score (15 min): 1.71
furin cleavage Z-score (30 min): -0.287 (inactive)

CAEVVTSTWVAGNASASA [HC136]
furin cleavage Z-score (7.5 min): 0.215 (inactive)
furin cleavage Z-score (15 min): -1.42 (inactive)
furin cleavage Z-score (30 min): -0.55 (inactive)

CAVVCDSMSYAGNASASA [HC92]
furin cleavage Z-score (7.5 min): -1.45 (inactive)
furin cleavage Z-score (15 min): 0.971 (inactive)
furin cleavage Z-score (30 min): -0.149 (inactive)

CAEPEPDVAVAGNASASA [HC1242]
furin cleavage Z-score (7.5 min): -1.24 (inactive)
furin cleavage Z-score (15 min): -1.89 (inactive)
furin cleavage Z-score (30 min): 0.391 (inactive)

CARFYRPVAVAGNASASA [FS-2670]
furin cleavage Z-score (7.5 min): -2.66 (inactive)
furin cleavage Z-score (15 min): -1.03 (inactive)
furin cleavage Z-score (30 min): -2.39 (inactive)

CARVARFVTHAGNASASA [FS-1798]
furin cleavage Z-score (7.5 min): 0.861 (inactive)
furin cleavage Z-score (15 min): 1.96
furin cleavage Z-score (30 min): 4.55 (active)

CARVARFATSAGNASASA [FS-2529]
furin cleavage Z-score (7.5 min): 2.89
furin cleavage Z-score (15 min): 4.14 (active)
furin cleavage Z-score (30 min): 5.25 (active)

CAHARKAVTHAGNASASA [HC1426]
furin cleavage Z-score (7.5 min): -1.35 (inactive)
furin cleavage Z-score (15 min): -0.868 (inactive)
furin cleavage Z-score (30 min): 0.178 (inactive)

CAFTTLPALSAGNASASA [HC500]
furin cleavage Z-score (7.5 min): 1.12
furin cleavage Z-score (15 min): -0.632 (inactive)
furin cleavage Z-score (30 min): 1.28

CARVARAMSIAGNASASA [FS-1797]
furin cleavage Z-score (7.5 min): -0.644 (inactive)
furin cleavage Z-score (15 min): 0.561 (inactive)
furin cleavage Z-score (30 min): 2.57

CARVARDVAVAGNASASA [FS-3113]
furin cleavage Z-score (7.5 min): 9.5 (active)
furin cleavage Z-score (15 min): 11.7 (active)
furin cleavage Z-score (30 min): 9.58 (active)

CARVSRFVTWAGNASASA [FS-1804]
furin cleavage Z-score (7.5 min): 0.465 (inactive)
furin cleavage Z-score (15 min): 2.02
furin cleavage Z-score (30 min): 2.57

CAEYTTPCSGAGNASASA [HC1969]
furin cleavage Z-score (7.5 min): -0.151 (inactive)
furin cleavage Z-score (15 min): -0.366 (inactive)
furin cleavage Z-score (30 min): -0.644 (inactive)

CAWFCLLLLAAGNASASA [HC1657]
furin cleavage Z-score (7.5 min): -0.863 (inactive)
furin cleavage Z-score (15 min): -0.454 (inactive)
furin cleavage Z-score (30 min): -2.53 (inactive)

CACREVPCHRAGNASASA [HC2440]
furin cleavage Z-score (7.5 min): -0.508 (inactive)
furin cleavage Z-score (15 min): -2.04 (inactive)
furin cleavage Z-score (30 min): -1.44 (inactive)

CAWRQEMGGNAGNASASA [HC1277]
furin cleavage Z-score (7.5 min): 0.884 (inactive)
furin cleavage Z-score (15 min): -0.41 (inactive)
furin cleavage Z-score (30 min): 1.35

CASERSQPRGAGNASASA [HC187]
furin cleavage Z-score (7.5 min): 0.546 (inactive)
furin cleavage Z-score (15 min): 0.429 (inactive)
furin cleavage Z-score (30 min): 0.503 (inactive)

CAAKRRQKREAGNASASA [FS-1110]
furin cleavage Z-score (7.5 min): 12.9 (active)
furin cleavage Z-score (15 min): 13 (active)
furin cleavage Z-score (30 min): 8.62 (active)

CAQTNWQKLEAGNASASA [HC1036]
furin cleavage Z-score (7.5 min): 0.636 (inactive)
furin cleavage Z-score (15 min): -0.515 (inactive)
furin cleavage Z-score (30 min): -0.384 (inactive)

CAPRRRKGRNAGNASASA [FS-1473]
furin cleavage Z-score (7.5 min): 10.1 (active)
furin cleavage Z-score (15 min): 11.5 (active)
furin cleavage Z-score (30 min): 9.35 (active)

CATVLDQAETAGNASASA [HC826]
furin cleavage Z-score (7.5 min): 1.14
furin cleavage Z-score (15 min): 0.395 (inactive)
furin cleavage Z-score (30 min): -0.728 (inactive)

CASIRRQKREAGNASASA [FS-563]
furin cleavage Z-score (7.5 min): 11.3 (active)
furin cleavage Z-score (15 min): 10.3 (active)
furin cleavage Z-score (30 min): 8.38 (active)

CATVRRQKREAGNASASA [FS-1175]
furin cleavage Z-score (7.5 min): 12.4 (active)
furin cleavage Z-score (15 min): 13.7 (active)
furin cleavage Z-score (30 min): 9.11 (active)

CAYFSMVGNWAGNASASA [HC341]
furin cleavage Z-score (7.5 min): -0.31 (inactive)
furin cleavage Z-score (15 min): -0.533 (inactive)
furin cleavage Z-score (30 min): -2.31 (inactive)

CAPRRRQQREAGNASASA [FS-1551]
furin cleavage Z-score (7.5 min): 6.3 (active)
furin cleavage Z-score (15 min): 4.83 (active)
furin cleavage Z-score (30 min): 5.13 (active)

CACKPLLREEAGNASASA [HC1229]
furin cleavage Z-score (7.5 min): -2.56 (inactive)
furin cleavage Z-score (15 min): 0.033 (inactive)
furin cleavage Z-score (30 min): 0.531 (inactive)

CAPRRHWTTQAGNASASA [HC308]
furin cleavage Z-score (7.5 min): 0.172 (inactive)
furin cleavage Z-score (15 min): -0.306 (inactive)
furin cleavage Z-score (30 min): 0.325 (inactive)

CAVLSDFKTWAGNASASA [HC1154]
furin cleavage Z-score (7.5 min): -0.128 (inactive)
furin cleavage Z-score (15 min): -0.333 (inactive)
furin cleavage Z-score (30 min): -0.963 (inactive)

CAVLSRQKREAGNASASA [FS-206]
furin cleavage Z-score (7.5 min): 11.7 (active)
furin cleavage Z-score (15 min): 9.59 (active)
furin cleavage Z-score (30 min): 8.73 (active)

CATTPCAGSWAGNASASA [HC61]
furin cleavage Z-score (7.5 min): -1.21 (inactive)
furin cleavage Z-score (15 min): 0.988 (inactive)
furin cleavage Z-score (30 min): 1.04

CASFDPLVAEAGNASASA [HC1288]
furin cleavage Z-score (7.5 min): -1.29 (inactive)
furin cleavage Z-score (15 min): -0.652 (inactive)
furin cleavage Z-score (30 min): 0.659 (inactive)

CACAVRHMRSAGNASASA [FS-1513]
furin cleavage Z-score (7.5 min): 0.659 (inactive)
furin cleavage Z-score (15 min): 0.712 (inactive)
furin cleavage Z-score (30 min): 1.2

CAEARRTMRSAGNASASA [FS-228]
furin cleavage Z-score (7.5 min): 6.84 (active)
furin cleavage Z-score (15 min): 6.18 (active)
furin cleavage Z-score (30 min): 7.34 (active)

CAWLERTMRSAGNASASA [FS-108]
furin cleavage Z-score (7.5 min): 4.21 (active)
furin cleavage Z-score (15 min): 5.66 (active)
furin cleavage Z-score (30 min): 4.38 (active)
